Data published in PubChem BioAssay (NCATS).
Inconclusive results are not listed. Entries that show only a call come without a potency. Calls of active or inactive are those of the source. Calls follow the shape of the dose curve; as a rule, active = well fitted inhibition curve with a large enough effect; inconclusive = small, poorly fitted or top-dose-only effect; inactive = no such curve, though single readings can be large or run the other way. Positions of bridges follow the written chain, without caps; N, C: chain ends. Non-standard residues stand in square brackets, D forms with d. Residues, ends and D or L forms follow the SMILES beside them. ξ: configuration not given here. *: point of attachment. Octanoyl(6-Me) = CCC(C)CCCCC(=O)*; ξThr(3R) = C[C@@H](O)C(N)C(=O)O; dDab = NCC[C@@H](N)C(=O)O; Dab = NCC[C@H](N)C(=O)O

assay: NS1 protein of Zika virus - qHTS assay to identify small molecule inhibitors in human HEK 293 cells (AID 1347053); conditions: HEK293 ZIKV MR766 infection, NS1 TR-FRET, 24 h; series mostly up to 46.1 µM; also: nearly all actives have a fitted effect of over 55% in size
Text: National Center for Advancing Translational Sciences [NCATS]
Johns Hopkins University School of Medicine
The non-structural 1 (NS1) protein of zika virus is known to associate with the viral replication complex. This cell-based TR-FRET ZIKV NS-1 assay measures the increased NS-1 protein in human HEK 293 cells after a 24-hour Zika virus infection by a TR-FRET assay readout. A decrease in the Time-resolved fluorescence energy transfer (TR-FRET) signal in this assay by small molecule treatment indicates an inhibitory effect of the small molecule on the expression of Zika virus NS1 correlating with Zika virus replication.
HEK 293 cells were cultured in EMEM (ATCC, Cat. # 30-2003) medium with 10% fetal bovine serum (GE healthcare Life Sciences, Cat. # SH30071.03), and 1% Pen/Strep (Gibco, Cat. # 15140-122). Cells were seeded in the assay plate and incubated at 37 C with 5% CO2 for 20 hours. Compounds were added to cells and incubated for one hour before addition of ZIKV MR766 strain solution to cells (MOI = 0.5). After an incubation at 37 C for 24 hours, the reagent mixture of TR-FRET ZIKV NS1 assay using two anti-ZIKV NS1 antibodies was added to assay plates. The TR-FRET signals in assay plates were measured using an Envision plate reader (PerkinElmer). Data were normalized by using the cell-containing wells without ZIKV as a negative control (0% NS-1) and wells containing ZIKV infected cells as a positive control (100% NS-1 level).
Potency is read from the fitted curve at half-maximal effect.

Row | Structure (SMILES) | Potency
1 | Cn1cnc2c(F)c(Nc3ccc(Br)cc3F)c(C(=O)NOCCO)cc21 | inactive
2 | C[C@@H]1C(=O)O[C@H]2CC34[C@H]5C[C@@H](C(C)(C)C)C36[C@H](OC(=O)[C@@H]6O)O[C@@]4(C(=O)O5)[C@]21O (stereo not given in full) | inactive
3 | C[C@H](CCC(=O)O)[C@H]1CC[C@H]2[C@@H]3[C@H](O)C[C@@H]4C[C@H](O)CC[C@]4(C)[C@@H]3CC[C@]12C | inactive
4 | COc1ccc(C[C@@H](C)[C@@H](C)Cc2ccc(OC)c(OC)c2)cc1OC | 0.833 µM (active)
5 | COC1=C(OC)C(=O)C(CC=C(C)CCC=C(C)CCC=C(C)CCC=C(C)CCC=C(C)CCC=C(C)CCC=C(C)CCC=C(C)CCC=C(C)CCC=C(C)C)=C(C)C1=O | inactive
6 | COc1cc(C=CC(=O)CC(=O)C=Cc2ccc(O)c(OC)c2)ccc1O | 19.1 µM (active)
7 | COc1ccc(CCC(=O)c2c(O)cc(O[C@@H]3O[C@H](CO)[C@@H](O)[C@H](O)[C@@H]3O[C@@H]3O[C@@H](C)[C@H](O)[C@@H](O)[C@@H]3O)cc2O)cc1O | inactive
8 | C[C@H]1C[C@H]2[C@@H]3CCC4=CC(=O)C=C[C@]4(C)[C@@H]3C(=O)C[C@]2(C)[C@@]1(O)C(=O)CO | inactive
9 | N#Cc1c(NC(=O)c2cccc3ccccc23)sc2c1CCCC2 | 10.5 µM (active)
10 | OC[C@H]1OC(O)C[C@@H](O)[C@H]1O (stereo not given in full) | inactive
11 | CC(C)Oc1ccc(C(=O)N[C@H](CNC(=O)CN(C)C)Cc2ccc(-c3cn4cccc([C@H](C)O)c4n3)cc2)cc1Cl | 20.9 µM (active)
12 | C[C@@H](Cc1cc2c(c(C(N)=O)c1)N(CCCO)CC2)NCCOc1ccccc1OCC(F)(F)F | inactive
13 | CCc1ccc(C(=O)Nc2cc(CN3CCN(C)CC3)cc(C(F)(F)F)c2)cc1C#Cc1cnc2ccnn2c1 | 13.2 µM (active)
14 | CC(=CC(=O)Nc1ccccc1C(=O)O)c1ccc2ccccc2c1 | 14.8 µM (active)
15 | CC(=O)NC(CS)C(=O)O (stereo not given) | inactive
16 | COc1cccc2c1C(=O)c1c(O)c3c(c(O)c1C2=O)C[C@@](O)(C(=O)CO)C[C@H]3O[C@H]1C[C@H](N)[C@H](O)[C@H](C)O1 | 0.332 µM (active)
17 | Cc1cc(O)c2c(c1)C(=O)c1cccc(O)c1C2=O | inactive
18 | O=C(C=CC#Cc1cccc(NS(=O)(=O)c2ccccc2)c1)NO | 13.2 µM (active)
19 | N#CC(=Cc1ccc(O)c(O)c1)C(=O)NCc1ccccc1 | inactive
20 | COc1cc(OC)c(NC(=O)Nc2cc(C)on2)cc1Cl | inactive

Row | Structure (SMILES) | Potency
21 | Oc1cc2c(cc1O)C1c3ccc(O)c(O)c3OCC1(O)C2 (stereo not given) | inactive
22 | CC(C)N1[N]C(=C2C=c3cc(O)ccc3=N2)c2c(N)ncnc21 | 4.69 µM (active)
23 | C=C1CCC2[C@](C)(CO)C(O)CC[C@]2(C)C1CC=C1C(=O)OCC1O (stereo not given in full) | inactive
24 | CC(C)(O)Cn1c(NC(=O)c2ccc(-c3cn[nH]c3)s2)nc2cc(CN3CCOCC3)ccc21 | 5.26 µM (active)
25 | CCCCCCCCCCCCc1ccc(S(=O)(=O)Nc2nncs2)cc1 | inactive
26 | c1ccc2c(Oc3nc(Nc4ccc(N5CCOCC5)cc4)c4ncn(C5CCCCC5)c4n3)cccc2c1 | inactive
27 | CC(C)(O)[C@H]1CC[C@@](C)([C@H]2[C@@H](O)C[C@@]3(C)[C@@H]4C[C@H](O[C@@H]5O[C@H](CO)[C@@H](O)[C@H](O)[C@@H]5O)[C@H]5C(C)(C)[C@@H](O[C@@H]6OC[C@@H](O)[C@H](O)[C@@H]6O)CC[C@@]56C[C@@]46CC[C@]23C)O1 | inactive
28 | C=C[C@@H]1CN2CCC1C[C@H]2[C@H](O)c1ccnc2ccc(OC)cc12 (stereo not given in full) | inactive
29 | O=c1c(O)c(-c2ccc(O)c(O)c2)oc2cc(O)ccc12 | inactive
30 | CCOC(=O)N1CCN([N+]([O-])=NOc2ccc([N+](=O)[O-])cc2C#N)CC1 | 2.96 µM (active)
31 | CC(C)(C)[N+]([O-])=Cc1ccc(S(=O)(=O)O)cc1S(=O)(=O)O | inactive
32 | C[C@](Cc1c[nH]c2ccccc12)(NC(=O)OC1C2CC3CC(C2)CC1C3)C(=O)NC[C@H](NC(=O)CCC(=O)O)c1ccccc1 (stereo not given in full) | inactive
33 | OC[C@@H](O)[C@@H](O)[C@H](O)[C@@H](O)CO | inactive
34 | NC(=O)c1cccc(-c2cccc(OC(=O)NC3CCCCC3)c2)c1 | inactive
35 | Nc1nc(=O)n([C@H]2CSC(CO)O2)cc1F (stereo not given in full) | inactive
36 | CCC(C)CCCCC(=O)N[C@@H](CCN)C(=O)NC(C(=O)N[C@H](CCN)C(=O)N[C@@H]1CCNC(=O)C([C@@H](C)O)NC(=O)[C@@H](CCN)NC(=O)[C@@H](CCN)NC(=O)[C@@H](CC(C)C)NC(=O)[C@H](Cc2ccccc2)NC(=O)[C@H](CCN)NC1=O)[C@@H](C)O (stereo partly drawn) ({Octanoyl(6-Me)}-[Dab][ξThr(3R)][dDab][dDab][Dab]F[dL][dDab][dDab][ξThr(3R)]; lactam 4-C) | inactive
37 | CNC(=O)c1cccc(-c2ccc3c(N4CCOC[C@H]4C)nc(N4CCOC[C@H]4C)nc3n2)c1 | inactive
38 | CC(C)c1cc(C(C)C)c(CC(=O)NS(=O)(=O)Oc2c(C(C)C)cccc2C(C)C)c(C(C)C)c1 | inactive
39 | Cc1ccc(O)c(C(CCN(C(C)C)C(C)C)c2ccccc2)c1 (stereo not given) | inactive
40 | O=c1[nH]c(=O)n([C@H]2C[C@@H](O)[C@@H](CO)O2)cc1C=CBr | inactive
